Measured values reported in PubChem BioAssay (EPA / NIEHS).
The source made the active and inactive calls. Rule for the calls: active = hit-call score of the fitted dose curve at least 0.9, where 1 is the maximum; inactive = score below 0.9.

Assay: ATG_GLI_CIS: Attagene CIS-FACTORIAL HepG2 Assay for human Zinc Finger Protein GLI1 (AID 2282945)
Conditions: HepG2, Attagene cis-factorial reporter mRNA, GLI element; actives raise or lower the signal
Summary of the method: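 Bidirectional curve fits relative to DMSO, using reporter mRNA levels from RT-PCR plus capillary electrophoresis. Cells were HepG2 transiently carrying cis-regulated reporter constructs, harvested 24 h after dosing.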

Compound	outcome	AC50
CCCSP(=S)(OCC)Oc1ccc(SC)cc1 (centres undefined)	inactive	
COCC(=O)N(c1c(C)cccc1C)[C@H](C)C(=O)OC	inactive	
Cc1cc(C)cc(C)c1	inactive	
CCOP(=S)(OCC)SCSc1cc(Cl)ccc1Cl	inactive	
C=CC(=O)[O][Sn]([CH2]CCC)([CH2]CCC)[CH2]CCC		0.602 µM (active)
N#CS	inactive	
Cc1cccc(OP(=O)(Oc2cccc(C)c2)Oc2cccc(C)c2)c1	inactive	
C1CN2CCN1CC2	inactive	
COc1ccc([N+](=O)[O-])cc1O	inactive	
CCC[N+](CCC)(CCC)CCC	inactive	
O=c1nc(O)n(Cl)c(=O)n1Cl	inactive	
O=NN1CCOCC1	inactive	
O=C(O)CC(O)(CC(=O)O)C(=O)O	inactive	
CCOP(=S)(OCC)SCS(=O)(=O)C(C)(C)C	inactive	
CC(c1ccc(O)cc1)c1ccc(O)cc1	inactive	
COc1nn(C(=O)NS(=O)(=O)c2ccccc2OC(F)(F)F)c(=O)n1C	inactive	
CC(C)[N+](=O)[O-]	inactive	
CC1(C)[C@H](C(=O)O[C@H](C#N)c2cccc(Oc3ccccc3)c2)[C@@H]1/C=C(\Cl)C(F)(F)F	inactive	
C=C(C)[C@@H]1CC=C(C=O)CC1	inactive	
CC1CC(=O)O1 (centres undefined)	inactive	

Compound	outcome	AC50
Brc1ccc(Br)cc1	inactive	
CC(C)O.CC(C)O.OCCN(CCO)CCO.OCCN(CCO)CCO.[Ti]	inactive	
CCCCCCCCCCCCCl	inactive	
CCOc1cc(C=O)ccc1O	inactive	
O=S(=O)(C(Cl)(Cl)Cl)C(Cl)(Cl)Cl		19.3 µM (active)
CC(C)(C)c1ccccc1O	inactive	
O=C(N[C@H]1CN2CCC1CC2)c1ccc2c(c1)OCCO2	inactive	
O=C(Cc1ccccc1)OCCc1ccccc1	inactive	
OCCN(CCO)CCO	inactive	
OC[C@@H](O)[C@H]1O[C@@H]2O[C@H](C(Cl)(Cl)Cl)O[C@@H]2[C@H]1O	inactive	
Oc1c(Cl)cc(Cl)cc1Cl	inactive	
C[N+](C)(C)Cc1ccccc1	inactive	
OC(Cc1ccccc1Cl)(Cn1[nH]cnc1=S)C1(Cl)CC1 (centres undefined)	inactive	
CCCCS(=O)(=O)Cl	inactive	
CC1(C)[C@H](/C=C2\CCSC2=O)[C@@H]1C(=O)OCc1coc(Cc2ccccc2)c1	inactive	
C=CC(F)(C(F)(F)F)C(F)(F)C(F)(F)F (centres undefined)	inactive	
O=C(CBr)c1ccc(O)cc1	inactive	
C#CCOC(=O)/C=C(C)/C=C/CC(C)CCCC(C)C (centres undefined)	inactive	
CC(C)(C1CCC(O)CC1)C1CCC(O)CC1 (centres undefined)	inactive	
